Data as given in PubChem BioAssay.

Biological target: Tumor necrosis factor receptor superfamily member 10B (Homo sapiens) (UniProt O14763)
Test: caspase-8 TRAIL sensitization, hit retest, confirmation, cell-based, NB7+caspase-8, with/without TRAIL, luminescence panel (AID 651596)
Conditions: NB7 neuroblastoma + caspase-8, TRAIL sensitization, luminescence viability, with TRAIL, mean of runs, at 10 µM, stronger effect = higher value; in the data active = activity above about 50%; inactive = the rest

Chain of Tumor necrosis factor receptor superfamily member 10B (Homo sapiens) (O14763 whole entry, looked up): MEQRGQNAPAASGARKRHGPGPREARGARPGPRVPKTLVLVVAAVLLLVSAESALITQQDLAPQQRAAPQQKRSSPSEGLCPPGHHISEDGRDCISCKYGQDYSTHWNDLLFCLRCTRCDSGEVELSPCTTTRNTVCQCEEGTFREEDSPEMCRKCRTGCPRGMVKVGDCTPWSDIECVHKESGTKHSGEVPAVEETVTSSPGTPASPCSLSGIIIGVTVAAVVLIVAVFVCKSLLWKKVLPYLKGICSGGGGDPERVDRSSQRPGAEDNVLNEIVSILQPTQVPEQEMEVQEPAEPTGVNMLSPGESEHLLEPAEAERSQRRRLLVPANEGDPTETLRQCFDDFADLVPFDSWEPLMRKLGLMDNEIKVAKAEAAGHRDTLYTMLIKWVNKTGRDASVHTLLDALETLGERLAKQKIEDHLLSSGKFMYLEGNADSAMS

SMILES	activity [%]
NC(=O)c1ccccc1N/C=C/C(=O)c1ccccc1	73.4
C/C(=N\NC(=O)c1csc(C)c1C)c1ccco1	46.9
CCCCc1nc(NCCN)c(C#N)c2c1CSC(C)(C)C2	72.5
CCc1ccc2nc(N(CCCN(C)C)C(=O)c3ccc(S(=O)(=O)N4CCCc5ccccc54)cc3)sc2c1	38.9
COc1ccc(NC(=O)c2ccccn2)cc1	75
CC(C)C[C@H](NC(=O)c1nc[nH]c1C(=O)N[C@@H](CCCCNC(=O)OC(C)(C)C)C(=O)OC(C)(C)C)C(=O)OCc1ccccc1	77.7
CNC[C@H](Cc1ccccc1)NC[C@@H](Cc1cccc2ccccc12)NCCc1ccc(C)cc1	95.4
CCN1CCN(CCNC(=O)c2ccc3c(c2)N(Cc2ccc(F)cc2)C(=O)/C(=C/c2ccccc2)S3)CC1	53.4
Cc1ccc(NC(=O)c2ccc3c(c2)OCCO3)cc1	76
Cc1cc(NC(=O)C2CCCC2)nc2c1c(=O)oc1ccccc12	68.7
Clc1ccc(-c2nnc(-c3ccccc3)o2)c(Cl)c1	81.8
O=C(C[C@H]1C[C@H](C(=O)N2CCCCC2)[C@@]2(CCc3ccccc3)c3[nH]c4ccc(Cl)cc4c3CCN2C1=O)NCCC1=CCCCC1	46.3
O=C1c2cc(F)ccc2-n2c1nc1ccccc1c2=O	32.5
O=C(/C=C/c1ccco1)Nc1ccccc1C(=O)O	45.1
COc1ccc(-c2cc3ccc(F)cc3cn2)cc1	66.5
CC(C)(C)OC(=O)NCc1ccc(NC(=O)c2nc[nH]c2C(=O)N[C@@H](Cc2ccccc2)C(=O)OCc2ccccc2)cc1	63.8
O=c1c2ccccc2oc2ccc(C#CC3(O)CCCCC3)cc12	86.2
CCCCCCC[N+](CC)(CC)CCCCc1ccc(Cl)cc1	43.9
c1ccc(Nc2nnc(-c3cccnc3)s2)cc1	57.6
COc1ccc(C2C(C(=O)N3CCC(C)CC3)c3ccccc3C(=O)N2C)cc1 (stereo not drawn)	67.2

SMILES	activity [%]
COc1cccc(NC(=O)Nc2nccc(C)n2)c1	64.5
COc1ccc(Oc2c(Cl)cnn(-c3ccc(F)cc3)c2=O)cc1	98
CN(C)S(=O)(=O)c1ccc(C(=O)Nc2nnc(SCC(=O)N3CCOCC3)s2)cc1	62.7
COc1ccc(C=C2CCc3ccccc3C2=O)cc1	90.9
O=C(OCn1ncc(Cl)c(Cl)c1=O)c1ccccc1Cl	99.1
O=C(c1cnc(Cl)c(Cl)c1)N1CCN(S(=O)(=O)c2ccc3ccccc3c2)CC1	45.5
O=C(C#Cc1ccccc1)c1ccccc1	54
C#Cc1cc(N2CCN(C(=O)c3ccoc3)CC2)n2nc(-c3cccc(Cl)c3)cc2n1	98.4
COc1cc(C(=O)Nc2nc3ccccc3[nH]2)ccc1OC(F)F	78.9
CCCC(=O)N1CCN(c2ccc(NC(=O)c3cc4ccccc4o3)cc2Cl)CC1	83
COc1cc(SC#N)ccc1N=Cc1c(C)[nH]n(-c2ccc(Cl)cc2)c1=O	66.9
COc1ccc(C=NNC(=O)NN=Cc2ccc(OC)c(OC)c2)cc1OC	69
COc1ccccc1/C=C/C=N/n1c(-c2cc(-c3ccccc3)n[nH]2)n[nH]c1=S	71.2
CCN(CC)S(=O)(=O)c1cc(NC(=O)Cn2ncc(Cl)c(Cl)c2=O)ccc1C	99.5
Cc1csc(NC(=O)c2cc3c(s2)CCC3)n1	81.8
CC(=O)N1CCc2c(sc(NC(=O)c3ccc([N+](=O)[O-])o3)c2C(N)=O)C1	51.4
O=C(N/N=C\c1cccc(OC(=O)c2ccco2)c1)c1ccc2c(c1)OCO2	83
Cc1cc2nc3ccc(N(C)C)cc3nc2cc1N	52.4
O=C(Nc1ccc2[nH]ccc2c1)c1cccs1	64

System: not listed separately
Test: as above
Conditions: NB7 neuroblastoma + caspase-8, without TRAIL, luminescence viability, without TRAIL, mean of runs, at 10 µM

SMILES	activity [%]
NC(=O)c1ccccc1N/C=C/C(=O)c1ccccc1	58.9
C/C(=N\NC(=O)c1csc(C)c1C)c1ccco1	40.4
CCCCc1nc(NCCN)c(C#N)c2c1CSC(C)(C)C2	53.7
CCc1ccc2nc(N(CCCN(C)C)C(=O)c3ccc(S(=O)(=O)N4CCCc5ccccc54)cc3)sc2c1	63.9
COc1ccc(NC(=O)c2ccccn2)cc1	69.8
CC(C)C[C@H](NC(=O)c1nc[nH]c1C(=O)N[C@@H](CCCCNC(=O)OC(C)(C)C)C(=O)OC(C)(C)C)C(=O)OCc1ccccc1	20.4
CNC[C@H](Cc1ccccc1)NC[C@@H](Cc1cccc2ccccc12)NCCc1ccc(C)cc1	99.1
CCN1CCN(CCNC(=O)c2ccc3c(c2)N(Cc2ccc(F)cc2)C(=O)/C(=C/c2ccccc2)S3)CC1	80.5
Cc1ccc(NC(=O)c2ccc3c(c2)OCCO3)cc1	73.2
Cc1cc(NC(=O)C2CCCC2)nc2c1c(=O)oc1ccccc12	50.2
Clc1ccc(-c2nnc(-c3ccccc3)o2)c(Cl)c1	79
O=C(C[C@H]1C[C@H](C(=O)N2CCCCC2)[C@@]2(CCc3ccccc3)c3[nH]c4ccc(Cl)cc4c3CCN2C1=O)NCCC1=CCCCC1	86.7
O=C1c2cc(F)ccc2-n2c1nc1ccccc1c2=O	25.7
O=C(/C=C/c1ccco1)Nc1ccccc1C(=O)O	42.1
COc1ccc(-c2cc3ccc(F)cc3cn2)cc1	58.9
CC(C)(C)OC(=O)NCc1ccc(NC(=O)c2nc[nH]c2C(=O)N[C@@H](Cc2ccccc2)C(=O)OCc2ccccc2)cc1	11.5
O=c1c2ccccc2oc2ccc(C#CC3(O)CCCCC3)cc12	84.8
CCCCCCC[N+](CC)(CC)CCCCc1ccc(Cl)cc1	47.1
c1ccc(Nc2nnc(-c3cccnc3)s2)cc1	40.5
COc1ccc(C2C(C(=O)N3CCC(C)CC3)c3ccccc3C(=O)N2C)cc1 (stereo not drawn)	68.5

SMILES	activity [%]
COc1cccc(NC(=O)Nc2nccc(C)n2)c1	53
COc1ccc(Oc2c(Cl)cnn(-c3ccc(F)cc3)c2=O)cc1	94.2
CN(C)S(=O)(=O)c1ccc(C(=O)Nc2nnc(SCC(=O)N3CCOCC3)s2)cc1	66
COc1ccc(C=C2CCc3ccccc3C2=O)cc1	91.4
O=C(OCn1ncc(Cl)c(Cl)c1=O)c1ccccc1Cl	99.3
O=C(c1cnc(Cl)c(Cl)c1)N1CCN(S(=O)(=O)c2ccc3ccccc3c2)CC1	25.1
O=C(C#Cc1ccccc1)c1ccccc1	96.6
C#Cc1cc(N2CCN(C(=O)c3ccoc3)CC2)n2nc(-c3cccc(Cl)c3)cc2n1	97.3
COc1cc(C(=O)Nc2nc3ccccc3[nH]2)ccc1OC(F)F	69.4
CCCC(=O)N1CCN(c2ccc(NC(=O)c3cc4ccccc4o3)cc2Cl)CC1	58.6
COc1cc(SC#N)ccc1N=Cc1c(C)[nH]n(-c2ccc(Cl)cc2)c1=O	41.2
COc1ccc(C=NNC(=O)NN=Cc2ccc(OC)c(OC)c2)cc1OC	65
COc1ccccc1/C=C/C=N/n1c(-c2cc(-c3ccccc3)n[nH]2)n[nH]c1=S	39.3
CCN(CC)S(=O)(=O)c1cc(NC(=O)Cn2ncc(Cl)c(Cl)c2=O)ccc1C	99.6
Cc1csc(NC(=O)c2cc3c(s2)CCC3)n1	86.3
CC(=O)N1CCc2c(sc(NC(=O)c3ccc([N+](=O)[O-])o3)c2C(N)=O)C1	90.9
O=C(N/N=C\c1cccc(OC(=O)c2ccco2)c1)c1ccc2c(c1)OCO2	74.1
Cc1cc2nc3ccc(N(C)C)cc3nc2cc1N	32.9
O=C(Nc1ccc2[nH]ccc2c1)c1cccs1	52.9
